Measured values as given in PubChem BioAssay (Tox21).
Records with an inconclusive call do not appear. A number with no mark means an inactive call. Calls of active or inactive are those of the source. The call rests on the fitted dose curve; in most records, active means well fitted cell-killing curve with a large enough effect in the repeat runs; inconclusive means weak or mixed curves, or effect the other way; inactive means flat fitted curve, though single readings scatter.

Test: cAMP Responsive Elements (CRE) small molecule agonists, cell-based qHTS assay: qHTS cell viability counter screen (AID 2060914); further: nearly all actives have a fitted effect of over 50% in size
Conditions: CRE-bla HEK293T viability, CellTiter-Glo luminescence, 5 h; series mostly up to 92.4 µM; activity change, negative = cytotoxicity: at the top concentration
In short: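 Luminescence read-out (CellTiter-Glo, 30 min RT) of ATP-based viability in CRE-bla HEK 293T cells, run in the same wells as the β-lactamase reporter assay after 3 h compound treatment at 37 °C.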
On the % scale 0 is the no-effect control and ±100 the full control effect; potency means the concentration at half of the fitted maximal effect.

First: O=S(=O)(NS(=O)(=O)C(F)(F)F)C(F)(F)F
Second: CCC(C)(NC(=O)c1cc(Cl)c(C)c(Cl)c1)C(=O)CCl (stereo not drawn)
The “activity change, negative = cytotoxicity” value of the first is higher: -10.8% for the first, -29.7% for the second.

Compared with O=[N+]([O-])c1ccc(F)c([N+](=O)[O-])c1, Cc1cc(C)c(C(=O)P(=O)(c2ccccc2)c2ccccc2)c(C)c1 is lower in “activity change, negative = cytotoxicity” value: -11.5% for the first, -13.1% for the second.

Compared with CO/N=C(/C1=NOCCO1)c1ccccc1Oc1ncnc(Oc2ccccc2Cl)c1F, CC(C)COP(=O)(OCC(C)C)OCC(C)C is higher in “activity change, negative = cytotoxicity” value: -16.5% for the first, -3.66% for the second.

Going from ClC(Cl)=C(Cl)Cl to CCCCCCCC(=O)Cl, the “activity change, negative = cytotoxicity” value rises from -2.13% to -0.271%.

For C=CCSSCC=C, the “activity change, negative = cytotoxicity” value was 10.2%.

Going from C=CC[C@]1(O)CC[C@H]2[C@@H]3CCC4=CC(=O)CCC4=C3C=C[C@@]21C to N[C@@H](Cc1ccc(Oc2cc(I)c(O)c(I)c2)c(I)c1)C(=O)O, the “activity change, negative = cytotoxicity” value rises from -11.1% [at 42.5 µM] to 16.2% [at 42.5 µM].

Compared with ClCCN1CCCC1, Sc1ccccc1Cl is higher in “activity change, negative = cytotoxicity” value: -1.95% [at 42.5 µM] for the first, 1.21% [at 42.5 µM] for the second.

With C=C(C)[C@H]1CN[C@H](C(=O)O)[C@H]1CC(=O)O the “activity change, negative = cytotoxicity” value was -0.614% [at 42.5 µM].

With CC(C)c1ccc(OP(=O)(Oc2ccc(C(C)C)cc2)Oc2ccc(C(C)C)cc2)cc1 the Potency was “inactive”.
For C[C@@H]1CC[C@@]2(OC1)O[C@H]1[C@@H](O)[C@H]3[C@@H]4CC[C@H]5C[C@@H](O[C@@H]6O[C@H](CO)[C@H](O[C@@H]7O[C@H](CO)[C@@H](O)[C@H](O[C@@H]8OC[C@@H](O)[C@H](O)[C@H]8O)[C@H]7O[C@@H]7O[C@H](CO)[C@@H](O)[C@H](O[C@@H]8O[C@H](CO)[C@@H](O)[C@H](O)[C@H]8O)[C@H]7O)[C@H](O)[C@H]6O)[C@H](O)C[C@]5(C)[C@H]4CC[C@]3(C)[C@H]1[C@@H]2C, the Potency was 29 µM (active).
In the case of CC1=C(C(=O)Nc2ccccc2)SCCO1, the Potency is reported as “inactive”.

In the case of Brc1c(Br)c(Br)c(Oc2c(Br)c(Br)c(Br)c(Br)c2Br)c(Br)c1Br, the activity change, negative = cytotoxicity is reported as 4.51% [at 18.9 µM].
